Most compounds without a hit are left out; they make up all but 5.3% or so of the library.
CtBP-E1A inh: qHTS Assay for Inhibitors of the CtBP/E1A Interaction; CtBP / adenovirus E1A interaction (AlphaScreen); AlphaScreen GST-E1A/His-CtBP binding, 1536-well; hits give low values; activity change, % (concentration not given with the values); 0.49% of 340,000 active; AID 651724, 2012; in the data active = activity change below about -65%; inconclusive = mostly about -30% to -63%; also: % is scaled to controls: 0 for no effect and ±100 for the full control effect
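GST-E1A and His-tagged CtBP (125 nM each as 5X stock) were preincubated with pin-transferred compound for 2 h at 37 °C in the dark, then glutathione donor and nickel acceptor beads were added for 1 h before AlphaScreen reading.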
HP1b chromo inh: HTS for Inhibitors of HP1-beta Chromodomain Interactions with Methylated Histone Tails | 0.56% of 390,000 active | AlphaScreen HP1-beta / biotin-H3K9me3 peptide binding | Chromobox protein homolog 1 (Homo sapiens), P83916 | Potency, µM (doses to about 114 µM), without a hit: at the highest dose activity change, negative = inhibition, most hits filed as inhibitors | AID 540317, 2011; also: potency is read from the fitted curve at half-maximal effect; nearly all actives have a fitted effect of over 70% in size
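HP1-beta protein (50 nM final) preincubated 30 min at room temperature with biotinylated H3(1-18)K9me3 peptide (50 nM) in PBS pH 7.4, 0.01% Tween-20, then compound added for 30 min. AlphaScreen streptavidin donor/nickel chelate acceptor beads (10 ug/mL final), 30 min dark, luminescence read.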
JMJD2A Tudor: qHTS Assay for Inhibitors of JMJD2A-Tudor Domain; 4.4% of 390,000 active; AID 504339, 2011; Lysine-specific demethylase 4A (Homo sapiens), O75164; AlphaScreen JMJD2A-Tudor / H3K4me3 peptide binding; Potency, µM (series often up to 114 µM), without a hit: at the highest dose activity change, negative = inhibition, usual class: inhibitors; also: potency is read from the fitted curve at half-maximal effect; % is scaled to controls: 0 for no effect and ±100 for the full control effect; nearly all actives have a fitted effect of over 50% in size
BAZ2B block: qHTS Assay for Inhibitors of BAZ2B. Bromodomain adjacent to zinc finger domain protein 2B (Homo sapiens), Q9UIF8. AlphaScreen BAZ2B-H3K14Ac peptide displacement. Potency, µM (series often up to 114 µM), without a hit: top-dose activity change, negative = inhibition, actives largely listed as inhibitors. 4.4% of 360,000 active. AID 504333, 2011; also: potency is read from the fitted curve at half-maximal effect; % is scaled to controls: 0 for no effect and ±100 for the full control effect; nearly all actives have a fitted effect of over 60% in size
Target sequence (Q9UIF8 whole entry, looked up, the tested form may be a part): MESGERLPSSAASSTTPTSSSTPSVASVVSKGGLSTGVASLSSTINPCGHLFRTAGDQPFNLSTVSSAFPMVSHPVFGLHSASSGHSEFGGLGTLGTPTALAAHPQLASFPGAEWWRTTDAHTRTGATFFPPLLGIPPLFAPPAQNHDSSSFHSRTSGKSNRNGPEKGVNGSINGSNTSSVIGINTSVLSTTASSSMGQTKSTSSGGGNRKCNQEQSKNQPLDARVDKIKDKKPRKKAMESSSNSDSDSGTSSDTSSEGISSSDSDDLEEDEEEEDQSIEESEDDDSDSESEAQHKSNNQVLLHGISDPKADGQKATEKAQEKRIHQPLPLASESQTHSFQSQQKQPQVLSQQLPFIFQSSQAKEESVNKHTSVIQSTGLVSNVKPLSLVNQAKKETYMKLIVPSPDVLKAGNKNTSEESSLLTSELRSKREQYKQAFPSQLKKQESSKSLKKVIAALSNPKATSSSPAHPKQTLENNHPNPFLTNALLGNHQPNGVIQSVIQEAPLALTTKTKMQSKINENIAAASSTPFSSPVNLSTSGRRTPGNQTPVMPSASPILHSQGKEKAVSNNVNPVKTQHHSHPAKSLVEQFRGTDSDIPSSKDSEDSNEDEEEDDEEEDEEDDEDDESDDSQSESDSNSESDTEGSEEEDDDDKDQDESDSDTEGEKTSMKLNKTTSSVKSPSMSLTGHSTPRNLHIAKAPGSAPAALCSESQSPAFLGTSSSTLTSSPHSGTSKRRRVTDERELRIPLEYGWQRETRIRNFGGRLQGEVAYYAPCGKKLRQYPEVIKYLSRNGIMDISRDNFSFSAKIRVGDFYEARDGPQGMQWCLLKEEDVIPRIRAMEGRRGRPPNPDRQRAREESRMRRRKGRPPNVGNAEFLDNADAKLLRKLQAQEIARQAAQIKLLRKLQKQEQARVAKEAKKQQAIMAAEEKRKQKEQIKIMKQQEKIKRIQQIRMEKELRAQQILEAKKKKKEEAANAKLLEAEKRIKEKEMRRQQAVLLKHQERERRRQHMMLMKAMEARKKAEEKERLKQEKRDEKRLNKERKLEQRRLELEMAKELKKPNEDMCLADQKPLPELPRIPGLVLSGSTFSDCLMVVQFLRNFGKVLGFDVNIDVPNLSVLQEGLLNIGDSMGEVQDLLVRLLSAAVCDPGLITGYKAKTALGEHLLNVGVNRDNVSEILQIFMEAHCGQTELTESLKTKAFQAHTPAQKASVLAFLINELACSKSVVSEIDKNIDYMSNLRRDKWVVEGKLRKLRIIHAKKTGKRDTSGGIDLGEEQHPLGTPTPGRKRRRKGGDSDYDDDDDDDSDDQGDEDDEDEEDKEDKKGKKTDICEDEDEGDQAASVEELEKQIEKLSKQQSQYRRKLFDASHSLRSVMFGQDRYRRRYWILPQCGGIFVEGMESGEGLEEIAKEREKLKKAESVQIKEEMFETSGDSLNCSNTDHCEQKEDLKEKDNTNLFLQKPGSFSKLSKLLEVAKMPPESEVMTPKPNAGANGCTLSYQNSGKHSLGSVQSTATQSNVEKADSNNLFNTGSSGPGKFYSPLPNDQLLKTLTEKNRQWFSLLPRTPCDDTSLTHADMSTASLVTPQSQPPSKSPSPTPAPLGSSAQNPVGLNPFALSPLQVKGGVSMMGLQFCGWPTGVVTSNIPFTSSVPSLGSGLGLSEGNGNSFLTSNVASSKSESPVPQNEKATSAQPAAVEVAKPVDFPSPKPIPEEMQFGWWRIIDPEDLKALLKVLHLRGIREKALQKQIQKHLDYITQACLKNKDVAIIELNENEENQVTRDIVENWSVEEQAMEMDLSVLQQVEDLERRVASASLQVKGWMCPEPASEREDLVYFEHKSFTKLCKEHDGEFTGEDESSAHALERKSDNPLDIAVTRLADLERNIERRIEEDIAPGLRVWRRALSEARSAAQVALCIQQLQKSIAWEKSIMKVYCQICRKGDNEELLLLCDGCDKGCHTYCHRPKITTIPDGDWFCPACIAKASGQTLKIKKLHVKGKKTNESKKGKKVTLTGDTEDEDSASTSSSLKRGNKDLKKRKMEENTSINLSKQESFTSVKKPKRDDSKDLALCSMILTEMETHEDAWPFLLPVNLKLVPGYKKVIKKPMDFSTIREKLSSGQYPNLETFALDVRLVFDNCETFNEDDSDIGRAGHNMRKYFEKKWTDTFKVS
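Compounds, titrated to a top concentration of 110 uM, were incubated 30 min at room temperature with preformed BAZ2B/acetyl-K14 H3 peptide complex (50 nM each). Proximity signal was measured by AlphaScreen after 20 min with beads.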
TDP1 inh: qHTS Assay for Inhibitors of Tyrosyl-DNA Phosphodiesterase (TDP1); recombinant TDP1, AlphaScreen DNA substrate cleavage; Potency, µM (series often up to 130 µM), for the others: at the top dose activity change, negative = inhibition, hits mostly inhibitors; 0.28% of 350,000 active; also: potency is read from the fitted curve at half-maximal effect; % is scaled to controls: 0 for no effect and ±100 for the full control effect; nearly all actives have a fitted effect of over 40% in size
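Recombinant E. coli-expressed Tdp1 (1 nM) preincubated with compound 15 min at RT, then 5'-biotin/3'-phosphotyrosine-FITC DNA substrate (15 nM) added for 5 min. AlphaScreen beads (10 ug/ml) added, 10 min RT; tyrosine-FITC cleavage read as signal loss.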
Six1-Eya2 blk: qHTS Assay for Inhibitors of the Six1/Eya2 Interaction. Homeobox protein SIX1 (Homo sapiens) + Protein phosphatase EYA2 (Homo sapiens), …. AlphaScreen GST-Six1/His-Eya2 binding, biochemical; hits give low values. activity change, % (no concentration beside the values). 0.56% of 360,000 active; in the data active = activity change below about -65%; inconclusive = mostly about -30% to -63%; also: % is scaled to controls: 0 for no effect and ±100 for the full control effect
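GST-Six1 + His-Eya2 (5X stock: 250/500 nM); Tris pH 8.0, 300 mM NaCl, 0.05% BSA, 0.02% Tween 20; GSH donor/Ni acceptor beads; 1 h 37 °C dark; AlphaScreen readout.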
* hit, by the source's call; ? = inconclusive; nt = no result given; [ ] = another dose, or the depositor's remark. Unless noted, calls follow the shape of the dose curve; as a rule, active = well fitted inhibition curve with a large enough effect; inconclusive = small, poorly fitted or top-dose-only effect; inactive = no such curve, though single readings can be large or run the other way.

SMILES | CtBP-E1A inh | HP1b chromo inh | JMJD2A Tudor | BAZ2B block | TDP1 inh | Six1-Eya2 blk
COC(=O)N[C@@H](c1cccc(F)c1)[C@@H](C)[N+](=O)[O-] | nt | nt | nt | nt | 6% | nt
Cc1cc(C(=O)N/N=C/c2cc(Br)cc([N+](=O)[O-])c2O)c2ccccc2n1 | -94* | ? | ? | 50µM* | 11% | -87*
NC(=O)c1ccc(/C=N/O)nc1 | nt | 21% | 18µM* | 32µM* | 6% | -6
CN(C)S(=O)(=O)c1ccc(Cl)c(NC(=O)COC(=O)/C=C/c2ccco2)c1 | 7 | 14% | -20% | 56µM* | 50µM* | -6
COc1ccc(NC(=O)Cn2ncc3c([nH]c4ccccc43)c2=O)cc1Cl | nt | 13% | 0% | -1% | 7% | nt
COc1ccc(OC)c(CN2CCN(Cc3cc(OC)c(OC)c(OC)c3)CC2)c1 | 8 | ? | 22µM* | 79µM* | nt | -8
CCN1C(=O)/C(=C2\SC(=S)N(NC(=O)c3ccccc3O)C2=O)c2ccccc21 | -97* | 22µM* | 1.8µM* | 25µM* | nt | -90*
OCC1(CCOc2ccccc2)CCN(Cc2ccccc2C(F)(F)F)CC1 | -2 | 43% | -1% | -6% | 1% | -8
Cc1[nH]c(-c2ccc(F)cc2)cc1C(=O)N1CCN(c2ccccc2F)CC1 | -4 | ? | ? | ? | nt | -9
CN(C)c1ccc(-c2nc3ccccn3c2Nc2ccc3c(c2)OCCO3)cc1 | nt | ? | 13µM* | -32% | 12% | nt
CCCCNC(=O)C1CCN(Cc2ccc(OCc3ccccc3)c(OC)c2)CC1 | nt | -21% | 22µM* | ? | nt | 15
COc1cccc(CCC(=O)N(C)C2CCCN(Cc3ccccc3F)C2)c1 (stereo unspecified) | nt | 10% | -14% | -4% | nt | 4
Cc1[nH]n(-c2ncc(-c3ccccc3)s2)c(=O)c1C(c1ccc(Cl)cc1)C(C#N)C#N (stereo unspecified) | 1 | ? | 40µM* | 40µM* | 14% | -15
O=C(COc1ccc(Cl)cc1)Nc1ccc(-c2nc3ccccc3s2)c(O)c1 | nt | -7% | -21% | -5% | 4%[12.3 µM] | nt
CCCc1cc(-c2n[nH]c(=S)n2CC(C)C)cs1 | -1 | -2% | 79µM* | -30% | -3% | 2
Cc1oc2ncnc(N3CCCCC3)c2c1C(=O)Nc1cccc(Cl)c1C | nt | 22% | -17% | 1%[57.1 µM] | 1% | nt
Cc1cc(C)cc(NC(=O)N2CCC(CN3CCc4ccccc4C3)CC2)c1 | nt | 27% | -8% | -4% | 0% | nt
CN1CCN(C2=C(Cl)C(=O)N(c3ccc(Cl)cc3)C2=O)CC1 | 88 | 26% | 40µM* | nt | 4% | 21
CCN(CC(=O)Nc1cccc(OC)c1)CC(=O)Nc1ccc(C)cc1Cl | 1 | -18% | 20µM* | 32µM* | -5% | -3
CCN(CC)c1ccc(NC(=O)CN2CCN(c3nc(C)cc(C)n3)CC2)cc1 | ? | ? | -18%[11.4 µM] | 35µM* | 0% | ?
CCOc1ccc(Cc2n[nH]c(=S)n2Cc2ccccc2)cc1 | nt | -10% | 45µM* | -38% | 1% | -7
Cc1nc(NC(=O)CN2CCCCC2)sc1C(=O)N(C)C | 4 | 8% | -32% | -27% | 6% | -5
CCc1sc(C(=O)Nc2ncccc2O)cc1C | -4 | 25% | -22% | 50µM* | ? | -5
Cc1nc(N/N=C/c2ccc(O)cc2O)cc(N2CCOCC2)n1 | -93* | 33% | 79µM* | 45µM* | nt | -79*
Cc1ccc(Sc2ccc(CN3CCCCC3)cc2[N+](=O)[O-])cc1 | nt | ? | 35µM* | ? | nt | -8
SMILES | CtBP-E1A inh | HP1b chromo inh | JMJD2A Tudor | BAZ2B block | TDP1 inh | Six1-Eya2 blk
O=C(O)c1ccc2c(=O)n(-c3ccccc3)c(=S)[nH]c2c1 | 11 | 47% | 6% | -19% | 0% | 3
O=C(Cn1c(=O)oc2cc(S(=O)(=O)N3CCCCC3)ccc21)NCc1ccc(Cl)cc1 | nt | 7% | -22% | -22% | 2% | nt
OCC1O[C@H](O[C@H]2C(O)C(O)C(O)O[C@@H]2CO)C(O)C(O)C1O (stereo partly specified) | nt | nt | nt | nt | 4% | nt
Cc1[nH]n(-c2ccccc2)c(=O)c1/C=N/NC(=O)c1cccc(F)c1 | nt | 45% | 79µM* | 79µM* | nt | -92*
CC(C)Oc1ccc(CNS(=O)(=O)c2ccc(-c3cc(C(F)(F)F)on3)s2)cc1 | nt | 16% | -14% | 2% | -5% | nt
CCc1cccc2sc(N3CCN(C(=O)c4ccc([N+](=O)[O-])o4)CC3)nc12 | -4 | ? | 22µM* | ? | 10% | ?
COc1ccc(S(=O)(=O)NCCc2ccco2)cc1OC | nt | 44% | -11% | -5%[57.1 µM] | 0% | -1
Cc1[nH]c2ccccc2c1C(c1ccccn1)c1c(C)[nH]c2ccccc12 | -7 | -4% | -25% | 35µM* | 9% | -20
S=c1[nH]nc(-c2ccncc2)n1Cc1ccccc1 | 11 | 26% | 7.9µM* | nt | -2% | 4
CCN1C(=O)/C(=C/C=C2/SCCN2C)SC1=S | -11 | -11% | 9%[11.4 µM] | -19%[57.1 µM] | 1% | 2
CCN(CC)c1ccc(C2C(C(=O)OCCOC(C)C)=C(C)NC3=C2C(=O)CCC3)cc1 (stereo unspecified) | -2 | -7% | ? | 50µM* | -8% | 0
CCCCn1c(-c2csc3c2CCCC3)n[nH]c1=S | 0 | -5% | 40µM* | -31% | 0% | -6
CCN(CC)CCNC(=O)c1[nH]c2ccccc2c1Sc1ccc(Cl)cc1 | nt | 10% | -18% | -1% | 11% | nt
CN(C)c1ccc(CNS(=O)(=O)c2ccc3[nH]c4c(c3c2)CCCCC4)cc1 | nt | -10% | -16% | 3%[57.1 µM] | 6% | nt
OC(COc1cccc2ccccc12)CN1CCN(c2ccccc2)CC1 (stereo unspecified) | nt | -23% | 50µM* | ? | 9% | -19
